# Bioassay records from PubChem BioAssay.
# A selection: hits, their analogues and other compounds. The true share with any hit is near 21%.
# HCMV antiviral: human cytomegalovirus inhibition. HFF cells, HCMV-luciferase reporter, 72 h; stronger effect = lower value. activity change, negative = inhibition, % at 57.5 µM. 410,000 compounds, 4.5% hits; in the data active = activity change below about -60%; inconclusive = no clear call, values can overlap the other calls; inactive = above about -39%; also: % is scaled to controls: 0 for no effect and ±100 for the full control effect
#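 HFF cells seeded 16 h at 37C, treated with compounds, infected with luciferase-reporter HCMV at MOI 1 PFU/cell; luciferase read at 72 h post infection, normalized to buffer-only and Salinomycin controls.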
# Pf growth 96h: inhibits malaria parasite growth, 96 h; P. falciparum luciferase reporter growth, 96 h; AID 504834; Potency, µM (series often up to 28.7 µM), for inactives: at the top dose activity change, negative = inhibition, hits mostly inhibitors; 320,000 compounds, 6.9% hits; also: potency is read from the fitted curve at half-maximal effect; % is scaled to controls: 0 for no effect and ±100 for the full control effect
#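 Readout is luminescence from an integrated firefly luciferase in P. falciparum. Red cells, 2% hematocrit and 0.05% parasitemia final, were cultured with compound through two parasite generations (96 hours) at 37 C, 5% CO2.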
# Pf growth 48h: inhibits P. falciparum growth in the first generation, 48 h; P. falciparum luciferase growth in erythrocytes, 48 h; Potency, µM (titrated, usually from 28.7 µM), inactives show top-dose activity change, negative = inhibition, usual class: inhibitors; 310,000 compounds, 5.9% hits; also: potency is read from the fitted curve at half-maximal effect; % is scaled to controls: 0 for no effect and ±100 for the full control effect
#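 First compound was added to culture medium, then infected red cells at 0.1% parasitemia and 2% hematocrit (final). After incubation at 37 C under 5% CO2, luciferase detection reagent was dispensed and light output recorded.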
# Cycloheximide cs: counter-screen hit for Shiga toxin inhibitors, cycloheximide; AID 2314; 300,000 compounds, 12% hits; max response, %; cell reporter, cycloheximide protein synthesis inhibition counterscreen; in the data active = max response mostly above about 13%, no sharp cut-off; inactive = mostly below about 14%; also: read at 38.3 µM for the half of the compounds with a filed dose; 0% is about no effect
# Shiga toxin inh: inhibitors of Shiga toxin in Vero cells | inhibition, % at 38.7 µM | AID 2315 | 290,000 compounds, 9.2% hits | Vero cells, Shiga toxin protein synthesis inhibition reporter; in the data active = inhibition mostly above about 28%, no sharp cut-off; inactive = mostly below about 43%; also: 0% is about no effect
# HCV inh: HCV inhibition; Huh7.5.1 HCVcc-Cre infection, luciferase reporter, 44 h; Potency, µM (titrated, usually from 41.8 µM), for the others: top-dose activity change, negative = inhibition, hits mostly inhibitors; 340,000 compounds, 3.4% hits; AID 651820; also: potency is read from the fitted curve at half-maximal effect; % is scaled to controls: 0 for no effect and ±100 for the full control effect
#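 Compounds are dispensed onto cells plated 4 h earlier at 1,000 per well, with HCVcc-Cre virus (about 0.5 moi) added next. Following 44 h of culture, luminescent signal is measured for 15 sec after 15 min with substrate at room temperature.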
# The depositor's hits bear a star; ? = inconclusive; nt = no result shown; [ ] = another dose, or the depositor's remark. Unless noted, calls follow the shape of the dose curve; as a rule, active = well fitted inhibition curve with a large enough effect; inconclusive = small, poorly fitted or top-dose-only effect, or another doubt; inactive = no such curve, though single readings can be large or run the other way.
SMILES,HCMV antiviral,Pf growth 96h,Pf growth 48h,Cycloheximide cs,Shiga toxin inh,HCV inh
Cc1ccc(Nc2nc3ccccc3s2)cc1,25,44%,125%,29*,72*,0%
NC(=O)C1Cc2ccccc2CN1C(=O)c1nn(Cc2ccccc2)c(=O)c2ccccc12 (centres undefined),nt,5.9µM*,9.3µM*,nt,nt,3%
O=C(Nc1cccc(-c2cnc3ccccc3n2)c1)c1ccco1,-19,38%,?,55*,100*,?
CC(C)(C)C(=O)NCC(c1ccc2c(c1)OCO2)N1CCOCC1 (centres undefined),24,nt,nt,nt,nt,nt
Cc1ccc(S(=O)(=O)N2CCN(C(=O)c3cc(C4CC4)nc4c3cnn4C(C)C)CC2)cc1,-19,2.6µM*,13µM*,nt,nt,?
COC(=O)c1[nH]c2cc(OC)ccc2c1NC(=O)CCN1CCN(c2cccc(C)c2C)CC1,8,-5%,2.6µM*,-11,-21,6.3µM*
COc1ccc(C2=C(c3ccc(OC)c(OC)c3)CN3CCCCC3C2)cc1 (centres undefined),-18,nt,nt,nt,nt,-1%
COc1cc(CN(C(=O)COc2ccc(Cl)cc2)c2ccccn2)cc(OC)c1OC,6,nt,nt,nt,nt,nt
CCCc1nc2oc3c(NCCN(C)C)ncnc3c2c2c1CCCC2,34,?,13µM*,-6,-14,?
Nc1c(-c2ccccc2)cnc2c(-c3ccccc3)cnn12,125,477%,230%,52*,130*,9%
CC(=O)c1ccc(NC(=O)c2sc(-n3nc(C)c(CCC(C)C)c3C)nc2C)cc1,-10,nt,nt,nt,nt,nt
Cc1cc(NC(=O)CSc2nnc(-c3ccccc3)n2Cc2ccco2)no1,-2,?,?,10,24,-13%
O=C(C1CC1)N1CCN(c2nc3c(F)cc(F)cc3s2)CC1,47,nt,nt,nt,nt,nt
COc1cc(/C=N\Nc2cc(=O)n(C)c(=O)n2C)ccc1O,16,14%,17%,7,4,1%
CN(C)N1C(=O)/C(=C/c2ccco2)SC1=Nc1ccccc1,23,nt,nt,nt,nt,?
CC(C)(C)OC(=O)NNC1CC(=O)N(c2ccccc2F)C1=O (centres undefined),-71*,?,?,-3,-14,3%
Cc1cccc(NC(=S)/N=C(\N)Nc2nc(C)c3ccccc3n2)c1,?,10µM*,-2%,30*,50,4µM*
O=S(=O)(c1ccc(F)cc1)N1CCC(c2nc3ccccc3[nH]2)CC1,?,-19%,?,-4,-1,6%
Cn1c(NCCN2CCCC2)nc2cc(-c3ccccc3)sc2c1=O,29,nt,nt,nt,nt,nt
O=C(Nc1cccc2ccccc12)c1ccc(OC(=S)N2CCOCC2)cc1,-36,56%,146%,55*,103*,?
COc1ccc(C(=O)Nc2ccc3c(c2)C(=O)c2ccccc2C3=O)cc1OC,9,0%,24%,31*,22,-10%
CC1CC(NS(=O)(=O)c2cc3c4c(c2)CCN4C(=O)CC3)CC(C)(C)C1 (centres undefined),-27,?,-9%,nt,nt,-28%
Cc1cccc(N2CCN(S(=O)(=O)c3c(C)[nH]c(C)c3C(=O)N3CCCCC3)CC2)c1C,-17,?,9.3µM*,-4,2,11%
Cc1ccc(C2N(c3ccc(Cl)cc3)C(=O)N3CCCN23)cc1 (centres undefined),11,?,?,6,4,16%
CC(C)n1cc(/C=C/c2cc[n+](C)cc2)c2ccccc21,-95*,?,0.52µM*,-2,-1,32µM*
SMILES,HCMV antiviral,Pf growth 96h,Pf growth 48h,Cycloheximide cs,Shiga toxin inh,HCV inh
CCc1ccc(NC(=O)NCCc2c(C)nn(C)c2C)cc1,41,nt,nt,nt,nt,nt
c1ccc(CCn2nnnc2C(c2cccnc2)N2CCN(c3ccccc3)CC2)cc1 (centres undefined),-64*,4%,?,-4,-3,12%
CC1=C(C(=O)NCc2ccc(Cl)cc2)C2(CCCCC2)OC1=O,3,nt,nt,nt,nt,nt
CCOc1ccc(NC(=O)c2cc(Cl)nc3ccccc23)cc1,-8,53%,25%,-1,19,?
COc1ccc(Cl)cc1NC(=O)c1cc2c(=O)n3ccccc3nc2s1,-8,nt,nt,nt,nt,nt
COc1ccc(N2C(=O)CC(NNc3nc4ccccc4s3)C2=O)cc1 (centres undefined),29,28%,30%,-2,-5,16%
Cc1nc2ccccc2c(=O)n1CCc1ccccc1,63,?,?,16*,53,0%
CCOc1ccc(-n2ccnc(SCC(=O)Nc3ccc(OC)cc3OC)c2=O)cc1,-24,?,?,nt,nt,8.9µM*
COc1cccc(Cn2cc(-c3cccc(C(F)(F)F)c3)nn2)c1,-11,-11%,15%,-1,-1,-34%
Cc1ccc(N2CC(C(=O)Nc3nc4ccc(S(C)(=O)=O)cc4s3)CC2=O)cc1 (centres undefined),-36,?,?,4,13,-10%
O=C1OCC2=C1C(c1ccc3c(c1)OCO3)Sc1ccccc1N2 (centres undefined),?,nt,-11%,1,-8,?
Cc1cc(S(=O)(=O)Nc2cccc(C(=O)O)c2)c(C)c(S(=O)(=O)c2ccccc2)c1,6,nt,nt,nt,nt,nt
Cc1ccc(NC(=O)c2ccc(Cl)nc2)cc1,112,97%,151%,34*,140*,9%
O=C(/C=C/c1cccs1)N1CCC2(CC1)Oc1ccc(Cl)cc1C(=O)C21CC(c2cccnc2)=NO1 (centres undefined),-13,12µM*,13µM*,-2,-8,?
Cc1ccc(CNC(=O)c2ccc(N3CCC4(CC3)CC(c3cccc(Br)c3)=NO4)c(NC(=O)c3ccco3)c2)cc1,?,3.7µM*,1.7µM*,nt,nt,-14%
COc1cc(NC(=O)CSc2ncnc3sc4c(c23)CCCC4)c(C(=O)O)cc1OC,-12,-16%,3%,-4,1,11%
Cc1ccccc1CNC(=O)c1ccc(CSCc2ccccc2)cc1,-17,6.6µM*,?,1,3,-6%
Cc1cc(C)cc(NC(=O)C(=O)NCC2CCCO2)c1 (centres undefined),11,3%[5.75 µM],68%,25*,32,9%
O=C(N/N=C/c1ccc([N+](=O)[O-])s1)c1cccc(Br)c1,-69*,4.1µM*,4.1µM*,-2,5,?
